Test results taken from PubChem BioAssay AID1159580 (chemical genetic matrix, 2015).
“And” between values parts separate entries of the source, which are not always exact repeats. Equal values may be shown once. Screen size: about 5,500 compounds; about 2,000 (36%) were called active. Inconclusive results (about 18%) are left out. Cut-off read from the data, not from the text of the source: active = normalized growth mostly below about 0.91 (no sharp cut-off); inconclusive = no clear call, values can overlap the other calls; inactive = mostly above about 0.92. Some of the results follow.

Experiment: chemical genetic growth profiling, strain panel (AID 1159580);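 note: tested at 20 µM; growth read once vehicle control cultures reached saturation at 30 °C; 1 = growth at the plate median or of vehicle wells; lower values mean less growth of the strain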
Conditions: S. cerevisiae deletion strains, growth OD

Measured: normalized growth

CCN(CC)CCNC(=O)c1cc(Cl)c(N)cc1OC
inactive: locus YAL013W, strain DEP1, hits give low values 1.01 | locus YAL021C, strain ccr4, hits give low values 0.992 | locus YAL026C, strain drs2, hits give low values 0.998 | locus YAL030W, strain snc1, hits give low values 0.974 | locus YAL040C, strain CLN3, hits give low values 0.981 | locus YBL061C, strain skt5, hits give low values 0.976 | locus YBR009C, strain hhf1, hits give low values 0.987 | locus YBR021W, strain FUR4, hits give low values 1.02 | locus YBR023C, strain chs3, hits give low values 0.984 | locus YBR171W, strain sec66, hits give low values 0.979 | locus YBR229C, strain ROT2, hits give low values 1.01 | locus YBR231C, strain swc5, hits give low values 0.996 | locus YBR279W, strain paf1, hits give low values 0.992 | locus YCL011C, strain gbp2, hits give low values 0.94 | locus YCL016C, strain dcc1, hits give low values 0.948 | locus YCL029C, strain bik1, hits give low values 0.993 | locus YCL061C, strain MRC1 (second series), hits give low values 1.01 | locus YCL061C, strain MRC1, hits give low values 0.988 | locus YCL069W, strain vba3, hits give low values 0.985 | locus YCR088W, strain abp1, hits give low values 0.991 | locus YDL005C, strain med2, hits give low values 0.986 | locus YDL035C, strain GPR1, hits give low values 1.01 | locus YDL040C, strain nat1, hits give low values 0.988 | locus YDL074C, strain BRE1, hits give low values 1.02 | locus YDL101C, strain DUN1, hits give low values 1 | locus YDL134C, strain PPH21, hits give low values 1.01 | locus YDL185W, strain tfp1, hits give low values 0.996 | locus YDL192W, strain arf1, hits give low values 1.01 | locus YDR001C, strain nth1, hits give low values 0.968 | locus YDR069C, strain doa4, hits give low values 0.962 | locus YDR101C, strain arx1, hits give low values 0.985 | locus YDR137W, strain rgp1, hits give low values 0.967 | locus YDR150W, strain NUM1, hits give low values 1.02 and 1.01 | locus YDR159W, strain sac3, hits give low values 1.01 | locus YDR162C, strain NBP2, hits give low values 1.01 | locus YDR195W, strain ref2 0.974 | locus YDR297W, strain sur2, hits give low values 0.984 | locus YDR318W, strain mcm21, hits give low values 0.996 | locus YDR334W, strain swr1, hits give low values 0.93 | locus YDR335W, strain msn5, hits give low values 0.976 | locus YDR363W, strain ESC2, hits give low values 1.02 | locus YDR388W, hits give low values 0.995 | locus YDR392W, strain spt3, hits give low values 0.975 | locus YDR502C, strain sam2, hits give low values 0.988 | locus YEL003W, strain gim4, hits give low values 0.994 | locus YEL037C, strain rad23, hits give low values 0.976 | locus YEL061C, strain CIN8 (second series), hits give low values 0.978 | locus YEL061C, strain CIN8, hits give low values 1.01 | locus YER002W, strain NOP16, hits give low values 0.994 | locus YER015W, strain faa2, hits give low values 0.979 | locus YER016W, strain bim1, hits give low values 0.994 | locus YER110C, hits give low values 0.994 | locus YER111C, strain swi4, hits give low values 0.988 | locus YER155C, strain BEM2 (second series), hits give low values 1.03 | locus YER155C, strain BEM2, hits give low values 0.999 | locus YER167W, strain BCK2, hits give low values 1.01 | locus YFR010W, strain ubp6, hits give low values 0.969 | locus YGL078C, strain dbp3, hits give low values 0.997 | locus YGL086W, strain mad1, hits give low values 0.993 | locus YGL167C, strain pmr1, hits give low values 0.972 | locus YGL173C, strain kem1, hits give low values 0.98 | locus YGL227W, strain vid30, hits give low values 0.977 | locus YGL240W, strain doc1, hits give low values 1.01 | locus YGL248W, strain PDE1, hits give low values 1.01 | locus YGL253W, strain hxk2, hits give low values 0.981 | locus YGR078C, strain PAC10, hits give low values 1.02 | locus YGR135W, strain pre9, hits give low values 0.998 | locus YGR229C, strain SMI1, hits give low values 1.01 and 1.02 | locus YGR252W, strain gcn5, hits give low values 0.958 | locus YHR013C, strain ard1, hits give low values 0.955 | locus YHR027C, strain rpn1, hits give low values 0.963 | locus YHR030C, strain SLT2, hits give low values 1.01 and 1.07 | locus YHR079C, strain IRE1 (second series), hits give low values 0.994 | locus YHR079C, strain IRE1, hits give low values 1.07 | locus YHR094C, strain hxt1, hits give low values 0.992 | locus YHR129C, strain ARP1, hits give low values 1 | locus YHR142W, strain chs7, hits give low values 0.939 | locus YHR200W, strain rpn10, hits give low values 0.994 | locus YIL066C, strain RNR3, hits give low values 1.02 | locus YIL073C, strain SPO22, hits give low values 1.02 | locus YIL125W, strain kgd1, hits give low values 0.993 | locus YIR030C, strain dcg1, hits give low values 1 | locus YJL092W, strain hpr5, hits give low values 0.978 | locus YJL095W, strain BCK1 (second series), hits give low values 0.978 | locus YJL095W, strain BCK1, hits give low values 1 and 1.04 | locus YJL115W, strain asf1, hits give low values 0.953 | locus YJL129C, strain trk1, hits give low values 0.997 | locus YJL134W, strain LCB3, hits give low values 1.01 | locus YJL154C, strain vps35, hits give low values 0.971 | locus YJL164C, strain tpk1, hits give low values 1.01 | locus YJL166W, strain qcr8, hits give low values 0.956 | locus YJL168C, strain set2, hits give low values 0.992 | locus YJL187C, strain SWE1 (second series), hits give low values 1.02 | locus YJL187C, strain SWE1, hits give low values 0.989 | locus YJR043C, strain POL32, hits give low values 0.996 | locus YJR066W, strain TOR1, hits give low values 1
